# PubChem BioAssay (EPA / NIEHS)
# Several values for one entry are separate records, joined by “and”; a condition that tells them apart may be missing. Equal entries are not always repeated. Records with an inconclusive call do not appear. More than one record can exist for a structure, and the calls need not agree. Activity calls are given as the source filed them. Rule for the calls, unless noted: active = hit-call score of the fitted dose curve at least 0.9, where 1 is the maximum; inconclusive = response in the unintended direction; inactive = score below 0.9.
# Tests used:
# [1] = target: Estrogen receptor (Homo sapiens) (UniProt P03372); assay: CCTE_Deisenroth_AIME_384WELL_LUC_Inactive: CCTE's 384-well Estrogen Receptor Transactivation Assay without AIME metabolic competence (ERTA luciferase; metabolism negative), Deisenroth Lab (AID 2284038);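 note: VM7Luc4E2 breast cells given medium preincubated 2 h with S9-free microspheres; hits raise estrogen receptor luciferase signal so potencies reflect agonists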
# Sequence of Estrogen receptor (Homo sapiens) (P03372 whole entry, looked up): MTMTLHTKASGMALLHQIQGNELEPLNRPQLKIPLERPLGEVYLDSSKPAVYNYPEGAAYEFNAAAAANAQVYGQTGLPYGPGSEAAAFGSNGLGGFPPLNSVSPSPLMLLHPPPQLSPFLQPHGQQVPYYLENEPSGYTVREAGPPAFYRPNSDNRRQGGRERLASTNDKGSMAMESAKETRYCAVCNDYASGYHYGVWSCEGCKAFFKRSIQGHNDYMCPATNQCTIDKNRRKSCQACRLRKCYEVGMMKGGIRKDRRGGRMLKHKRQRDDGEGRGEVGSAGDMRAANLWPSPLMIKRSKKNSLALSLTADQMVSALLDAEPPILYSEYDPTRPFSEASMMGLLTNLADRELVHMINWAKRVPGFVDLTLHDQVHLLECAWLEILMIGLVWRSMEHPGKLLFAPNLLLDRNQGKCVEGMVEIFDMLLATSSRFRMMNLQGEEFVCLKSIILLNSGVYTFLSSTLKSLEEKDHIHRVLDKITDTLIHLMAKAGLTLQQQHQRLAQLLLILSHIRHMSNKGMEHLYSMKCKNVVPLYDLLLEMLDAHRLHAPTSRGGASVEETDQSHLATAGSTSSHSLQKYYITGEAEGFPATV
# Procedure, shortened: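 VM7Luc4E2 ER transactivation, luciferase bioluminescence after 24 h, using medium pre-incubated 2 h with S9-free alginate microspheres. Concentrations 0.002–200 uM; gain of signal fitted relative to 17beta-estradiol.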
# [2] = CCTE_Deisenroth_AIME_384WELL_CTox_Active: Cytotoxicity Assessment (CTOX) in CCTE's 384-well Estrogen Receptor Transactivation Assay with AIME metabolic competence (metabolism positive), Deisenroth Lab (AID 2284037);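 note: chemicals first conditioned 2 h by alginate-bound induced rat liver S9 before cells; activity means signal loss indicating cell death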
# Procedure, shortened: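 Chemicals pre-incubated 2 hours with alginate-immobilised phenobarbital/beta-naphthoflavone-induced male Sprague Dawley rat liver S9, then conditioned medium applied 24 hour to VM7Luc4E2 cells. Viability by fluorogenic protease substrate; 10-point series 0.002 - 200 uM.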
# [3] = CCTE_Deisenroth_AIME_384WELL_CTox_Inactive: Cytotoxicity Assessment (CTOX) in CCTE's 384-well Estrogen Receptor Transactivation Assay without AIME metabolic competence (metabolism negative), Deisenroth Lab (AID 2284039);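 note: cell viability via live-cell protease substrate cleaved to fluorescent probe; cells exposed 24 h to medium preincubated 2 h with alginate-water beads without S9; loss of fluorescence signal means loss of viability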
# Procedure, shortened: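 Fluorescent protease-substrate viability readout after 24 h exposure of VM7Luc4E2 cells to conditioned medium. Chemicals (0.002–200 uM) first sat 2 h over alginate-water beads, no S9. Data fitted bidirectionally, loss of signal meaning viability loss.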
# [4] = CCTE_Shafer_MEA_dev_firing_rate_mean: CCTE's Neural Network Formation Assay for Mean Firing Rate, Shafer Lab (AID 2284031; active = hit-call score of the fitted dose curve at least 0.9, where 1 is the maximum; inactive = score below 0.9;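 for AC50: curve fitted for loss of firing so AC50 reflects decreased mean firing rate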)
# Procedure, shortened: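 Spike frequency (spikes/recording length, averaged over active electrodes) was recorded on days 5, 7, 9 and 12 and collapsed to AUC; rat cortical cultures received compound continuously over 12 days of network development.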
# [5] = CCTE_Shafer_MEA_dev_per_burst_spike_percent: CCTE's Neural Network Formation Assay for Percent of Spikes in a Burst, Shafer Lab (AID 2284032; active = hit-call score of the fitted dose curve at least 0.9, where 1 is the maximum; inactive = score below 0.9;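 for AC50: fitted as a decrease in burst spike percentage below DMSO baseline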)
# Procedure, shortened: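 Value is trapezoidal AUC over recordings on days 5, 7, 9 and 12 of the well-mean fraction of spikes falling in single-electrode bursts; rat cortical cultures exposed continuously from plating, treatment renewed DIV 5 and 9, fitted downward against DMSO.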
# [6] = CCTE_Shafer_MEA_dev_burst_rate: CCTE's Neural Network Formation Assay for Burst Rate, Shafer Lab (AID 2284042; active = hit-call score of the fitted dose curve at least 0.9, where 1 is the maximum; inactive = score below 0.9;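 for AC50: potency for loss of burst rate below DMSO control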)
# Procedure, shortened: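 Exposure ran continuously over 12 days of network development in rat cortical cultures, with compound refreshed during full media changes on DIV 5 and 9. Single-electrode bursts per recording time, well-mean over active electrodes, trapezoidal AUC across days 5–12, fitted downward relative to DMSO.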
# [7] = CCTE_Shafer_MEA_dev_bursting_electrodes_number: CCTE's Neural Network Formation Assay for Number of Bursting Electrodes, Shafer Lab (AID 2284043);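 for AC50: potency is for loss of bursting electrodes relative to DMSO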
# Procedure, shortened: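 Rat cortical primary neurons, 48-well MEA, 16 electrodes/well; dosing DIV 0–12, re-dosed with full media change DIV 5, 9. Recordings DIV 5/7/9/12, AxIS adaptive spike detector; bursting electrode = ≥1 burst/2 min. AUC across days; loss of signal vs DMSO.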
# [8] = CCTE_Shafer_MEA_dev_per_burst_interspike_interval: CCTE's Neural Network Formation Assay for Burst Interspike Interval, Shafer Lab (AID 2284044; active = hit-call score of the fitted dose curve at least 0.9, where 1 is the maximum; inactive = score below 0.9;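 for AC50: potency for a decrease of within-burst interspike interval below DMSO level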)
# Procedure, shortened: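 Developmental network-formation MEA in primary rat cortical cultures with exposure spanning days 0–12. Within-burst ISI is averaged per well and integrated across recording days by area under the curve, with DMSO as negative control baseline.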
# [9] = CCTE_Shafer_MEA_dev_burst_duration_mean: CCTE's Neural Network Formation Assay for Mean Burst Duration, Shafer Lab (AID 2284045; active = hit-call score of the fitted dose curve at least 0.9, where 1 is the maximum; inactive = score below 0.9;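 for AC50: curve fitted for loss meaning shorter burst duration than DMSO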)
# Procedure, shortened: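 Rat cortical cultures, 1.5 x 10^5 cells/well with laminin drop; continuous dosing days 0–12, media plus treatment refreshed DIV 5, 9. AxIS adaptive spike detection; mean single-electrode burst duration, AUC over four recordings, negative direction vs DMSO.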
# [10] = CCTE_Deisenroth_AIME_96WELL_CTox_Inactive: Cytotoxicity Assessment (CTOX) in CCTE's 96-well Estrogen Receptor Transactivation Assay without AIME metabolic competence (metabolism negative), Deisenroth Lab (AID 2284029)
# Procedure, shortened: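 Metabolism-negative mode: alginate-water lids without rat S9, 2 h pre-incubation of 10-point series (0.002 - 200 uM). Conditioned medium on VM7Luc4E2 cells 24 h; loss of fluorescent live-cell protease signal marks cytotoxicity.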
compound,measurement,setting,value
COP(=O)(OC)OC,outcome,[1],inactive
C[C@@H]1C[C@@H]([C@H](O)CC2CC(=O)NC(=O)C2)C(=O)[C@@H](C)C1,AC50,[2],28.5 µM (active)
same,outcome,[3],inactive
Cc1ccc(N)cc1Cl,outcome,[2],inactive
same,outcome,[1],inactive
CCOP(=S)(OCC)SCSP(=S)(OCC)OCC,outcome,[2],inactive
same,AC50,[1],10.3 µM (active)
same,outcome,[3],inactive
NC(=O)O,outcome,[2],inactive
same,outcome,[1],inactive
same,outcome,[3],inactive
CC(=O)C=C(C)C,outcome,[2],inactive
same,outcome,[1],inactive
same,outcome,[3],inactive
COc1ccc(C=O)cc1,outcome,[2],inactive
same,outcome,[1],inactive
same,outcome,[3],inactive
CC(=O)[O][Hg][c]1ccccc1,AC50,[4],0.00554 µM (active)
same,AC50,[5],0.0114 µM (active)
same,AC50,[2],66.1 µM (active)
same,AC50,[3],46.3 µM (active)
same,AC50,[6],0.0117 µM (active)
same,AC50,[7],0.0108 µM (active)
same,AC50,[8],0.0154 µM (active)
same,AC50,[9],0.00963 µM (active)
CCOC(=O)Nc1cccc(OC(=O)Nc2ccccc2)c1,outcome,[1],inactive
Cn1sc(Cl)cc1=O,AC50,[4],8.69 µM (active)
same,AC50,[5],4.02 µM (active)
same,AC50,[6],5.73 µM (active)
same,AC50,[7],5.1 µM (active)
same,AC50,[8],7.73 µM (active)
same,AC50,[9],7.64 µM (active)
CCC(=O)C(CC(C)N(C)C)(c1ccccc1)c1ccccc1 (stereo not given),AC50,[4],3.42 µM (active)
same,AC50,[5],7.25 µM (active)
same,AC50,[6],4.16 µM (active)
same,AC50,[7],4.45 µM (active)
same,AC50,[8],6.65 µM (active)
same,outcome,[9],inactive
CC(C)(c1ccccc1)c1ccc(O)c(C(C)(C)c2ccccc2)c1,AC50,[2],93.9 µM (active)
same,AC50,[3],64.6 µM (active)
O=C(O)C(F)(F)C(F)(F)C(F)(F)C(F)(F)C(F)(F)C(F)(F)F,outcome,[4],inactive
same,outcome,[5],inactive
same,outcome,[3],inactive
same,outcome,[6],inactive
same,outcome,[8],inactive
same,outcome,[9],inactive
O=C1C(Cl)=C(Cl)C(=O)c2ccccc21,AC50,[2],163 µM (active)
same,AC50,[3],189 µM (active)
O=C1C2(Cl)C3(Cl)C4(Cl)C(Cl)(Cl)C5(Cl)C3(Cl)C1(Cl)C5(Cl)C24Cl (stereo not given),AC50,[4],3.94 µM (active)
same,AC50,[5],4.18 µM (active)
same,AC50,[6],3.99 µM (active)
same,AC50,[7],3.55 µM (active)
same,AC50,[8],10 µM (active)
same,outcome,[9],inactive
ClC(Cl)=C(Cl)C(Cl)=C(Cl)Cl,outcome,[2],inactive
same,outcome,[1],inactive
same,outcome,[3],inactive
CC(C)OC(=O)Nc1ccccc1,AC50,[1],17.4 µM (active)
O=S(=O)(c1ccc(Cl)cc1)c1ccc(Cl)cc1,outcome,[1],inactive
same,outcome,[3],inactive
O=C(NCO)NCO,outcome,[2],inactive
same,outcome,[1],inactive
O=C(OC1CCCCC1)c1ccccc1C(=O)OC1CCCCC1,outcome,[10],inactive
CC1(C)CCC(Cc2ccc(Cl)cc2)C1(O)Cn1cncn1 (stereo not given),AC50,[2],120 µM (active)
same,AC50,[3],119 µM (active)
c1cc[c]([Hg][c]2ccccc2)cc1,outcome,[1],inactive
same,outcome,[3],inactive
Oc1cccc2cccnc12,outcome,[2],inactive
same,outcome,[3],inactive
C=C(C)C#N,outcome,[2],inactive
same,outcome,[1],inactive
C=C(C)C(=O)[O][Sn]([CH2]CCC)([CH2]CCC)[CH2]CCC,AC50,[4],0.00431 µM (active)
same,AC50,[5],0.0389 µM (active)
same,AC50,[6],0.0225 µM (active)
same,AC50,[7],0.0199 µM (active)
same,AC50,[8],0.0336 µM (active)
same,AC50,[9],0.0266 µM (active)
CCCCCCCCSC(=O)Oc1cc(Cl)nnc1-c1ccccc1,outcome,[2],inactive
same,outcome,[1],inactive
same,outcome,[3],inactive
CNC(=O)O/N=C/C(C)(C)S(C)=O (stereo not given),outcome,[1],inactive
CNC,outcome,[2],inactive
same,outcome,[1],inactive
same,outcome,[3],inactive
ClC1(Cl)C2(Cl)C3(Cl)C4(Cl)C(Cl)(Cl)C5(Cl)C3(Cl)C1(Cl)C5(Cl)C24Cl (stereo not given),outcome,[4],inactive
same,AC50,[5],3.9 µM (active)
same,AC50,[6],2.64 µM (active)
same,AC50,[7],1.62 µM (active)
same,AC50,[8],1.58 µM (active)
same,outcome,[9],inactive
[O-][Cl+2]([O-])O,outcome,[1],inactive
same,outcome,[3],inactive
CCOP(=S)(OCC)Oc1nc(Cl)c(Cl)cc1Cl,AC50,[4],13.3 µM (active) and 2.98 µM (active) and 12 µM (active)
same,AC50,[5],23.3 µM (active) and 15 µM (active) and 21.4 µM (active)
same,AC50,[6],17.1 µM (active)
same,outcome,[6],inactive
same,AC50,[7],23.2 µM (active) and 4.58 µM (active) and 21.5 µM (active)
same,AC50,[8],15.7 µM (active) and 5.07 µM (active)
same,outcome,[8],inactive
same,outcome,[9],inactive
O=C(O)C(F)(F)C(F)(F)C(F)(F)C(F)(F)C(F)(F)C(F)(F)C(F)(F)C(F)(F)C(F)(F)C(F)(F)F,outcome,[4],inactive
same,outcome,[5],inactive
same,outcome,[6],inactive
same,outcome,[7],inactive
same,outcome,[8],inactive
same,outcome,[9],inactive
NNC(=S)NN,outcome,[2],inactive
same,outcome,[1],inactive
same,outcome,[3],inactive
CCC(C)(C)c1ccc(O)c(C(C)(C)CC)c1,AC50,[2],102 µM (active)
same,AC50,[3],75 µM (active)
O=C1CCCN1,outcome,[2],inactive
same,outcome,[1],inactive
same,outcome,[3],inactive
O=C(Cc1ccccc1)c1ccccc1,outcome,[2],inactive
same,AC50,[1],72 µM (active)
same,outcome,[3],inactive
CC(C)(C)c1cc(O)ccc1O,outcome,[4],inactive
same,AC50,[5],10 µM (active)
same,AC50,[2],137 µM (active)
same,AC50,[1],0.000233 µM (active)
same,AC50,[3],100 µM (active)
same,outcome,[6],inactive
same,AC50,[7],6.04 µM (active)
same,outcome,[8],inactive
same,outcome,[9],inactive
COP(=O)(OC)O/C(=C\Cl)c1cc(Cl)c(Cl)cc1Cl,outcome,[4],inactive
same,outcome,[5],inactive
same,AC50,[2],100 µM (active)
same,outcome,[1],inactive
same,AC50,[3],100 µM (active)
same,outcome,[6],inactive
same,AC50,[7],79.3 µM (active) and 51.5 µM (active)
same,outcome,[8],inactive
same,outcome,[9],inactive
CC(=O)c1cc(C(C)(C)C)cc2c1CCC2(C)C,outcome,[2],inactive
same,outcome,[1],inactive
same,outcome,[3],inactive
OCC(O)CCl (stereo not given),outcome,[2],inactive
same,AC50,[1],0.124 µM (active)
